We go through five compounds from PubChem BioAssay.

Molecules are shown by their SMILES. Active and inactive are the calls of the source.

Test [1] can be described thus: small molecules captured by biotinylated probe aFSTL3 – biochemical, small-molecule microarray, fluorescence 635/667, stem cell growth factor project, primary screen (AID 1064).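 Note: measures binding of the biotinylated anti-FSTL3 antibody to printed compounds.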 Particulars: higher = more signal.
Test [2] is described as follows: binders from COS7 lysate, DM2A8 probe, primary screen, torsin A project, cell lysate, small-molecule microarray, fluorescence 635/667 (AID 1065). Particulars: higher = more signal, COS7 lysate expressing mutant human TOR1A.
The nature of test [3]: small molecules captured by biotinylated probe aFGF2 – biochemical, small-molecule microarray, fluorescence 635/667, stem cell growth factor project, primary screen (AID 1067).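 Note: measures binding of biotinylated aFGF2 protein to printed compounds on slides; z-score merges feature fluorescence and signal-to-noise across triplicate slides.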 To be noted: higher = more signal.
The nature of test [4]: small molecules captured by biotinylated probe aFGF10 – biochemical, small-molecule microarray, fluorescence 635/667, stem cell growth factor project, primary screen (AID 1071).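 Note: score merges 667 nm spot intensity and signal to noise from triplicate slides.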 To be noted: higher = more signal.
The target in test [5] is Neurogenic locus notch homolog protein 2 (Homo sapiens) (UniProt Q04721). Description: small molecules binding Notch2 protein – biochemical, small-molecule microarray, 635 nm fluorescence, stem cell growth factors, primary screen (AID 1073). To be noted: higher = more signal.
Sequence of Neurogenic locus notch homolog protein 2 (Homo sapiens) (Q04721 whole entry, looked up, canonical isoform): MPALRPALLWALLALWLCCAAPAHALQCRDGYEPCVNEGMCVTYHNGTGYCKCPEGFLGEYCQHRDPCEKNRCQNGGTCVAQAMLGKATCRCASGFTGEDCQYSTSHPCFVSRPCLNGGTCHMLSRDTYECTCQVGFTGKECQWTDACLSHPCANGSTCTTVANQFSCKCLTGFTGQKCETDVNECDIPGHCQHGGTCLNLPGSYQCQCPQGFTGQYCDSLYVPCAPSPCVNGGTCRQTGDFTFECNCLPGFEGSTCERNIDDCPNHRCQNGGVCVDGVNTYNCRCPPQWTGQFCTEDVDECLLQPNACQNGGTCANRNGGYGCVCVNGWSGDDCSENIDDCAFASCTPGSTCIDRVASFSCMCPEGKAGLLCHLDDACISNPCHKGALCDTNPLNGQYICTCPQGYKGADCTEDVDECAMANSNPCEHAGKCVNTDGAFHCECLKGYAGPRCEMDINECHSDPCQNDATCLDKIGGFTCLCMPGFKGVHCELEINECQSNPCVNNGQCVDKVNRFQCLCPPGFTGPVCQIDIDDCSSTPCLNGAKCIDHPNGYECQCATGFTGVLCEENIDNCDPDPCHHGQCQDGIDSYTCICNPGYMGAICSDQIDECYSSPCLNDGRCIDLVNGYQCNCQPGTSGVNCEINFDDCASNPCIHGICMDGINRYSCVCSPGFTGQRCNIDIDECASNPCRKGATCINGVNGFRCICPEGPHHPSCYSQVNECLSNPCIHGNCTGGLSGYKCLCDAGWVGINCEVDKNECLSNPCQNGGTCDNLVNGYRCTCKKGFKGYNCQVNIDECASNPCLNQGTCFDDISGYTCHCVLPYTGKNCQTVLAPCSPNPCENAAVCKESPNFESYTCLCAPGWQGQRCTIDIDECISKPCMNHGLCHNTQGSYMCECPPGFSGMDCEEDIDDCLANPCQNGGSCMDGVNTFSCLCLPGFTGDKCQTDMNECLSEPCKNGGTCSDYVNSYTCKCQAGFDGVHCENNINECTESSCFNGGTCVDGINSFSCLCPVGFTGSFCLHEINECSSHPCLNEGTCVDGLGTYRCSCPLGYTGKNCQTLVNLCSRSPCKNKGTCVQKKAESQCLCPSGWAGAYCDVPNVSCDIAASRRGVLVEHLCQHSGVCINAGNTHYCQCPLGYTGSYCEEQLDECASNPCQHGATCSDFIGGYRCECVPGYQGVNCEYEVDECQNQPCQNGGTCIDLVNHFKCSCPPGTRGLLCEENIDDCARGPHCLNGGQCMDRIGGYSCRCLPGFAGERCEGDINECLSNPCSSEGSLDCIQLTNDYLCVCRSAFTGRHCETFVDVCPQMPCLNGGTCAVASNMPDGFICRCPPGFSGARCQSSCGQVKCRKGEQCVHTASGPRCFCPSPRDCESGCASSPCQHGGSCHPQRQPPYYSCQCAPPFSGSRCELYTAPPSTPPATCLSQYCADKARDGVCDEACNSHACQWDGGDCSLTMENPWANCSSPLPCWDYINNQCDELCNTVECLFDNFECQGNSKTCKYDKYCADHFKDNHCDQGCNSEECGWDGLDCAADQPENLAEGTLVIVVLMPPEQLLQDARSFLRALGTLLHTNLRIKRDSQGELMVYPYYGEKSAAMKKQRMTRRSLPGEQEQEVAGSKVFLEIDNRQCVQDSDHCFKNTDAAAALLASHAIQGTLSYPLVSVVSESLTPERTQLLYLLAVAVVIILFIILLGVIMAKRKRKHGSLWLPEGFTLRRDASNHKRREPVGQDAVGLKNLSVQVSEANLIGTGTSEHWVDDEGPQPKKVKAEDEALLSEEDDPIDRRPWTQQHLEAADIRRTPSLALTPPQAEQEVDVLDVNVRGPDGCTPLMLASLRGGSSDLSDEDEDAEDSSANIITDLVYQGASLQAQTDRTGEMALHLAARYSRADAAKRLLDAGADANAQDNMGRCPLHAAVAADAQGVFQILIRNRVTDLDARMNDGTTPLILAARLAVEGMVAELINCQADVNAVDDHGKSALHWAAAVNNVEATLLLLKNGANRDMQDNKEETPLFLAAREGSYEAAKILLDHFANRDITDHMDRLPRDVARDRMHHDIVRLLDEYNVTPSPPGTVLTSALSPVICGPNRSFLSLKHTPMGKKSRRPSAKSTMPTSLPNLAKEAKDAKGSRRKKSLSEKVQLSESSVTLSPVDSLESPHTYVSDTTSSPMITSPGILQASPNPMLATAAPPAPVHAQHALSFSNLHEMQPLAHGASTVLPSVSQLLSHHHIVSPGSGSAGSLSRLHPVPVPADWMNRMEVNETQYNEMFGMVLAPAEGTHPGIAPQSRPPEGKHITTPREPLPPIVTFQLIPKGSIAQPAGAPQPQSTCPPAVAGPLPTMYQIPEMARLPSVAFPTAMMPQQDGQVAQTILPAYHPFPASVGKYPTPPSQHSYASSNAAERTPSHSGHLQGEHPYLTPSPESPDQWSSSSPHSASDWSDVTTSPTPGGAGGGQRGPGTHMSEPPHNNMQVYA
The target in test [6] is Pro-neuregulin-1, membrane-bound isoform (Homo sapiens) (UniProt Q02297). Description: small molecules binding neuregulin-1 protein – biochemical, small-molecule microarray, fluorescence 635/667, psychiatric disease protein project, primary screen (AID 1075).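 Note: score combines 667 nm spot fluorescence with signal to noise.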 To be noted: NRG1 binding, 635 nm fluorescence, higher = more signal.
Sequence of Pro-neuregulin-1, membrane-bound isoform (Homo sapiens) (Q02297 whole entry, looked up, the tested form may be a part, canonical isoform): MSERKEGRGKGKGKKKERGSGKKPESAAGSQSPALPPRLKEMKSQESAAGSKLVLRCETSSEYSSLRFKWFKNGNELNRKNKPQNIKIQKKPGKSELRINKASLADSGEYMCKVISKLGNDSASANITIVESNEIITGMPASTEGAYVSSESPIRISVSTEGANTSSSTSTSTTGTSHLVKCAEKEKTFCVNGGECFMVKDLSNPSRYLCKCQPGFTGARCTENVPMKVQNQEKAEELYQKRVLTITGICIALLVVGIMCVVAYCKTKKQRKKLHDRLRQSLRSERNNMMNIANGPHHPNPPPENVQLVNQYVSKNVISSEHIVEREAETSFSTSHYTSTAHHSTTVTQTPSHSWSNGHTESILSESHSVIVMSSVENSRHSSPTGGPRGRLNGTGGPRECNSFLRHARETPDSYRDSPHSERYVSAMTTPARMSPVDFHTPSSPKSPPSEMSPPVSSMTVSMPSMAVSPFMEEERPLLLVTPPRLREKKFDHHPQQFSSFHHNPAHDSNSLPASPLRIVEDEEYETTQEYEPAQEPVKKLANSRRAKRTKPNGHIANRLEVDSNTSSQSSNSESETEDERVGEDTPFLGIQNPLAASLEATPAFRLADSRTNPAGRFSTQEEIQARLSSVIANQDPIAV
Test [7] has as its system Neuregulin-1 EGF-like domain. Nature of the test: small molecules binding NRG1 EGF domain – biochemical, small-molecule microarray, 635 nm fluorescence, primary screen (AID 1081).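 Note: binding of the protein to compounds printed on small-molecule microarray slides.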 Particulars: higher = more signal.
The nature of test [8]: FRG1 expression reporter modulators in myotubes – cell-based, C2C12 myotubes, firefly/Renilla luciferase, luminescence, FRG1 inhibition for FSHD, primary screen (AID 1084). To be noted: FRG1 promoter luciferase, higher = more signal, called active from +8 up or from −8 down.
Test [9] is described as follows: small molecules captured by biotinylated probe aFST – biochemical, small-molecule microarray, fluorescence 635/667, stem cell growth factor project, primary screen (AID 1086).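 Note: score merges 667 nm fluorescence with signal-to-noise of each printed compound spot.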 Particulars: higher = more signal.
The nature of test [10]: binders of probe aHhip on microarray, primary screen, stem cell growth factor project, biochemical, small-molecule microarray, fluorescence 635/667 (AID 1087).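 Note: score merges spot fluorescence at 667nm with spot signal to noise ratio.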 To be noted: higher = more signal.
Test [11] relates to PRMT1 (protein arginine N-methyltransferase 1). Nature of the test: small molecules binding arginine methyltransferase PRMT1 – biochemical, small-molecule microarray, 635 nm fluorescence, primary screen (AID 1088).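 Note: binding of Prmt1 protein to compounds spotted on small-molecule microarray slides.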 Particulars: higher = more signal.
The nature of test [12]: growth effects on S. cerevisiae YJM789 – YJM789 clinical isolate, OD600, 24 h, basal, primary screen (AID 1089).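 Note: growth of clinical yeast isolate S. cerevisiae YJM 789 seeded 1000 cells per well; test concentration not given here.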 To be noted: higher = more signal, called active from +8 up or from −8 down.
A short description of test [13]: S. pombe growth modifiers, basal conditions – strain 972, OD600, 24 h, no modulator, primary screen (AID 1090).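 Note: basal condition with compound alone and no growth modifier present; test concentration not given here.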 To be noted: S. pombe 972 growth, higher = more signal, called active from +8 up or from −8 down.
Test [14] can be described thus: budding yeast growth modifiers under rapamycin – strain BY4716, OD600, 96 h, primary screen (AID 1091). Note: test concentration not given here. Particulars: S. cerevisiae BY4716 + rapamycin, higher = more signal, called active from +8 up or from −8 down.
Test [15] concerns the target Torsin-1A-interacting protein 2 (Homo sapiens) (UniProt Q8NFQ8). Description: small molecules binding lysate-expressed LULL1 – cell lysate, human LULL1 lysate, 635/667 nm fluorescence, primary screen (AID 1092).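 Note: score merges per-feature 667 nm fluorescence with signal-to-noise.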 To be noted: small-molecule microarray, hLULL1 lysate binding, 635 nm fluorescence; higher = more signal.
The nature of test [16]: optical density change of DRC41 E. coli – strain DRC41, OD650, 24 h, E. coli filamentation project, primary screen (AID 1093).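 Note: MC1000 strain lacking acrAB efflux and sulA so SOS filamentation is blocked; test concentration not given here.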 Particulars: E. coli DRC41 growth, higher = more signal, called active from +8 up or from −8 down.
Test [17] is described as follows: probe aLefty2 binding to arrayed compounds – biochemical, biotinylated probe, 635/667 nm fluorescence, primary screen (AID 1094).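 Note: score merges spot fluorescence near 667 nm with spot signal-to-noise ratio.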 To be noted: small-molecule microarray, higher = more signal.
The test system of test [18] is Noggin (protein binding on small-molecule microarray). Nature of the test: small molecules binding Noggin protein – biochemical, 635/667 nm fluorescence, primary screen (AID 1095).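 Note: score merges 667 nm feature fluorescence with signal to noise over triplicate slides.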 To be noted: 635 nm fluorescence, higher = more signal.
The target of test [19] is Neurogenic locus notch homolog protein 3 (Homo sapiens) (UniProt Q9UM47). Description: small molecules binding NOTCH3 protein – biochemical, 635/667 nm fluorescence, primary screen (AID 1096). To be noted: small-molecule microarray, 635 nm fluorescence, higher = more signal.
A short description of test [20]: probe aEGFR binding to arrayed compounds – biochemical, biotinylated probe, 635/667 nm fluorescence, primary screen (AID 1097).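 Note: probe is a biotinylated anti-EGFR antibody binding compounds printed on slides; score combines fluorescence near 667 nm and signal to noise of each spot.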 To be noted: small-molecule microarray, higher = more signal.

Sequence of Torsin-1A-interacting protein 2 (Homo sapiens) (Q8NFQ8 whole entry, looked up): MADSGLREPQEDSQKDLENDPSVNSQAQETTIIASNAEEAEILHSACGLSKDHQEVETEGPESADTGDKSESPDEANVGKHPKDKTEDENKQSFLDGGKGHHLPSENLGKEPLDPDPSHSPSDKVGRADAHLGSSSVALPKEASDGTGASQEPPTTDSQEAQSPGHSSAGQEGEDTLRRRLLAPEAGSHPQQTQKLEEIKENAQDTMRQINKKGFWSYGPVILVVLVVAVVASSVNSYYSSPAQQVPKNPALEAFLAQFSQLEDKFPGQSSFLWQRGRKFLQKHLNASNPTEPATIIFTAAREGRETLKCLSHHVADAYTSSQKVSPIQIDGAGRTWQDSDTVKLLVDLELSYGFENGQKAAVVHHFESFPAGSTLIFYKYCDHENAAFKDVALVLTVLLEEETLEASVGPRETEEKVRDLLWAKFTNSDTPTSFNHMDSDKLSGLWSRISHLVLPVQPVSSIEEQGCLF

For `CO[C@H]1O[C@H](CO)[C@@H](OC(=O)CCc2ccccc2)[C@@H]2OC(=O)[C@H](Cc3cccc(Br)c3)C/C=C/C[C@@H](Cc3cccc(Br)c3)C(=O)O[C@@H]12`, the composite z-score in test [1] is 0.617; in test [2] it was 0.361; in test [3], -0.139; in test [4], -0.722; in [5], -1.2; in test [6], 0.964. Moreover, the composite z-score was -0.0592 in test [7]; 0.0729 in test [9]; -0.134 in test [10]; 0.922 in test [11]; 0.8 in test [15]; -0.134 in test [17]. For the same compound, the composite z-score in test [18] is -0.6; in test [19] it was -0.791; in test [20] it was -0.186. Moreover, the z-score in test [8] was -2.01 (inactive); in [12] it was -4.85 (inactive); in test [13], -4.06 (inactive); in [14] it was 3.62 (inactive); in test [16] it was 2.82 (inactive).

`C[C@@H]1CC[C@H]2C(=O)N3[C@@H](CC[C@@H](C)[C@@H]3c3cccc(N4CCOCC4)c3)C(=O)N2[C@H]1c1cccc(Br)c1`: the composite z-score is -0.0356 in [1]; 0.237 in test [2]; -0.108 in [3]; 0.528 in [4]; 0.263 in test [5]; 0.942 in test [6]. In addition, the composite z-score in test [7] came to 0.987; in [9], 0.166; in [10], 0.0373; in test [11], 0.969; in [15] it was 1.6; in test [17], 0.075. The composite z-score in [18] stood at 0.964; in test [19] it was 0.981; in test [20], 0.161. In addition, the z-score is -0.649 (inactive) in test [8]; -0.586 (inactive) in test [12]; -3.26 (inactive) in test [13]; -1.19 (inactive) in [14]; 0.732 (inactive) in [16].

For the compound `CN(C)CCCC[C@@H]1NC(=O)[C@@H]2C[C@H](C(=O)NCCCCCNC(=O)CS)[C@H](c3ccc(O)cc3)N2C1=O`, the composite z-score in test [1] worked out at 0.174; in test [2], 0.522; in test [3] it was 0.0918; in test [4], 0.429; in test [5], 0.728; in test [6], 0.264. Further, the composite z-score in [7] was 1.22; in test [9], -0.0694; in [10], 0.382; in [11], 1.42; in test [15], 0.863; in test [17], -0.0079. In addition, the composite z-score in test [18] came out at 1.88; in [19] it was 0.208; in test [20], 0.268. In addition, the z-score was 0.47 (inactive) in test [8]; 0.081 (inactive) in test [12]; -1.42 (inactive) in test [13]; -0.342 (inactive) in [14]; 1.14 (inactive) in [16].

For the compound `[N-]=[N+]=Nc1ccccc1C[C@@]1(C(=O)N2CCOCC2)N=C(c2ccc(OCCCO)cc2)O[C@@H]1c1ccccc1N=[N+]=[N-]`, the composite z-score in [1] amounted to 1.14; in [2] it was 0.782; in test [3] it was 0.195; in test [4], 0.707; in [5], 1.45; in test [6], 0.889. Further, the composite z-score stood at 1.12 in test [7]; 1.18 in [9]; 0.0511 in test [10]; 1.56 in [11]; 2.32 in test [15]; 0.369 in test [17]. The composite z-score in test [18] was 0.8; in [19], 1.09; in [20], 0.0477. Moreover, the z-score in test [8] is -1.36 (inactive); in test [12], -0.822 (inactive); in test [13], -2.95 (inactive); in test [14] it was 1.56 (inactive); in test [16] it was 2.13 (inactive).

Consider `Cc1ccc(S[C@]2(C(=O)O)CC(=O)N(Cc3ccccc3)[C@@H]2c2ccc(CO)cc2)cc1`, for which the composite z-score in test [1] was 0.58; in test [2] it was 0.131; in test [3], -0.0853; in [4], -1.1; in test [5], 0.0203; in test [6], -0.33. Further, the composite z-score was 0.736 in test [7]; 0.262 in test [9]; -0.367 in [10]; 0.191 in test [11]; 1.88 in [15]; -0.0953 in test [17]. For the same compound, the composite z-score in [18] is -0.674; in test [19] it was -0.0738; in test [20], -0.136. Further, the z-score was -0.579 (inactive) in [8]; -0.179 (inactive) in test [12]; -2.58 (inactive) in test [13]; 0.215 (inactive) in [14]; 2.49 (inactive) in test [16].
